Rows were chosen to be rich in hits. Some 1.3% of all compounds tested hit in one or more screens of this group.
Pin1 inh = inhibitors of human Pin1 | Q13526 | Pin1 FP peptide displacement, HiFluor488, 10 min | Potency, µM (titrated, usually from 115 µM), inactives show at the highest dose activity, negative = inhibition, actives largely listed as inhibitors | 0.009% of 390,000 active; active = well fitted inhibition curve with a large enough effect in the polarisation, with a control signal flat, not every such curve was filed as active; inconclusive = small, poorly fitted or top-dose-only effect, or effect the other way, or a change in a side signal; inactive = no such curve, though single readings can be large or run the other way; the % refers to the polarisation; also: potency is read from the fitted curve at half-maximal effect; % is scaled to controls: 0 for no effect and ±100 for the full control effect
Target sequence (Q13526 whole entry, looked up): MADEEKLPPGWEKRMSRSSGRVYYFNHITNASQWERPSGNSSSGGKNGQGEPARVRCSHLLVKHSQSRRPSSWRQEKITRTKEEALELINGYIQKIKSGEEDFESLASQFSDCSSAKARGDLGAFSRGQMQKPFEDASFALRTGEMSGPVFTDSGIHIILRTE
PI5P4K alpha inh = blocks human PI5P4K alpha kinase activity; P48426; PI5P4Kalpha enzyme, ADP-Glo luminescence, 60 min; active compounds read low; max response, %; 1.2% of 330,000 active; AID 652105; active = max response of -50% or lower; inconclusive = between -30% and -50%; inactive = -30% or higher; also: value at the top dose of about 77 µM; % is scaled to controls: 0 for no effect and ±100 for the full control effect
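Single end-point luminescence (ADP-Glo) quantified ADP from PI5P4Kalpha turnover; ATP 5 microM final, 1 h at RT, 0.1% CHAPS and 0.28 mM EGTA in HEPES pH 7.4.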
FEN1 inhibitor = blocks human flap endonuclease 1; P39748; AID 588795; Potency, µM (highest dose often 114 µM), for inactives: at the highest dose activity change, negative = inhibition, actives largely listed as inhibitors; 0.35% of 390,000 active; Recombinant FEN1 flap cleavage, fluorescence, 15 min; also: potency is read from the fitted curve at half-maximal effect; % is scaled to controls: 0 for no effect and ±100 for the full control effect; nearly all actives have a fitted effect of over 65% in size
Target sequence (P39748 whole entry, looked up): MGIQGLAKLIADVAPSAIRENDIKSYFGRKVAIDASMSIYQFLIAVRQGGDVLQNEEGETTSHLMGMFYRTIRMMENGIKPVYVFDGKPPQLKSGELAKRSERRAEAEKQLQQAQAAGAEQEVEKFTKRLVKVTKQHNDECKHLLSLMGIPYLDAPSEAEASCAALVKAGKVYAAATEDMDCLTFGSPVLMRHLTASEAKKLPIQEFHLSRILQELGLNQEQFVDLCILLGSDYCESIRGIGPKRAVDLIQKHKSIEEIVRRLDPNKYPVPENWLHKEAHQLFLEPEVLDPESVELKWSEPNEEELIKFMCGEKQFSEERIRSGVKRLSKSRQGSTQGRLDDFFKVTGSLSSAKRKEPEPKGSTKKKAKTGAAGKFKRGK
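FEN1 at 10 nM preincubated with compounds 15 min at room temperature, then flap DNA substrate added at 50 nM final. Signal read at 0 and 15 min; concentration-response fitted with four-parameter Hill equation.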
PGK inhibitor = blocks T. brucei phosphoglycerate kinase; PGK/GAPDH coupled, Kinase-Glo luminescence, 60 min; Potency, µM (doses to about 57.5 µM), for the others: at the highest dose activity change, negative = inhibition, hits mostly inhibitors; 0.043% of 380,000 active; AID 602233; also: potency is read from the fitted curve at half-maximal effect; % is scaled to controls: 0 for no effect and ±100 for the full control effect; nearly all actives have a fitted effect of over 60% in size
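Luminescent ATP detection (Kinase-Glo Plus) follows a 60-minute room-temperature incubation, with wells lacking PGK as controls. Buffer: 100 mM TEA (pH 7.6), 5 mM MgCl2, 0.01% Tween-20. Coupling enzyme GAPDH (100 nM final) supplies unstable 1,3-BPG in-well.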
Glioma ERSR ind = inducers of ER stress response in human glioma cells | U87-MG GRP78 promoter luciferase reporter, 16 h | Potency, µM, for inactives: at the highest dose activation, actives largely listed as activators | 0.02% of 420,000 active | AID 602332; also: potency is read from the fitted curve at half-maximal effect; series mostly up to about 76 µM; % of control where 0% means no effect; nearly all actives have a fitted effect of over 35% in size
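Stably transfected U87-MG human glioma cells carrying a GRP78-based luminescent sensor were seeded at 1000 cells/well, pin-dosed with compounds and incubated 16 h. Luciferase reagent was then added, and end-point luminescence was read after 10 min at room temperature.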
WRN inhibitor = WRN helicase (human) inhibition. Potency, µM (doses to about 114 µM), for inactives: at the highest dose activity change, negative = inhibition, usual class: inhibitors. 0.46% of 360,000 active. AID 651768. WRN helicase unwinding, fluorescent forked duplex, kinetic. Q14191; also: potency is read from the fitted curve at half-maximal effect; % is scaled to controls: 0 for no effect and ±100 for the full control effect; nearly all actives have a fitted effect of over 55% in size
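Fluorescence dequenching readout, ex 525 nm/em 598 nm, kinetic mode: forked duplex DNA (100 nM final) with adjacent fluorophore and quencher unwound by WRN (20 nM final) with 2 mM ATP. Compound preincubation 15 min, room temperature.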
ADP-Glo counter = ADP-Glo luciferase interference, PI5P4K counter-screen; shares compounds with PI5P4K alpha inh; ADP-Glo detection counter-screen, luciferase luminescence, no enzyme; Potency, µM (highest dose often 76.9 µM), without a hit: at the highest dose activity change, negative = inhibition, actives largely listed as inhibitors; 1,100 tested, under 10 active
Numbers without * were called inactive; [ ] = dose if it differs, or a comment. Unless noted, calls follow the shape of the dose curve; as a rule, active = well fitted curve in the direction sought with a large enough effect; inconclusive = small, poorly fitted or top-dose-only effect, or another doubt; inactive = no such curve, though single readings can be large; an effect the other way counts as inactive or inconclusive.

For Cc1ccc2c(CC(=O)OCC(=O)N(CC(C)C)c3c(N)n(Cc4ccccc4)c(=O)[nH]c3=O)coc2c1 the results were Pin1 inh 18%, PI5P4K alpha inh -59*, FEN1 inhibitor -3%, PGK inhibitor 0%, Glioma ERSR ind -7%, WRN inhibitor -35% and ADP-Glo counter -1%.
For Cc1c(C(=O)NCc2ccc(F)cc2)sc2ncnc(NCC3CCCO3)c12 (stereo not given) the results were Glioma ERSR ind -4%.
`COc1ccccc1Cc1c(-c2ccco2)nc2cc(C)c(Br)c(C)n12` gave PI5P4K alpha inh -64*, WRN inhibitor -21% and ADP-Glo counter -1%.
Screening O=c1cc(O)c2sc(Nc3ccc(F)cc3)nc2[nH]1 returned Pin1 inh 31%, PI5P4K alpha inh -83*, FEN1 inhibitor -4%, PGK inhibitor inactive, Glioma ERSR ind -2%, WRN inhibitor -10% and ADP-Glo counter 2%.
For O=c1cc(O)c2sc(Nc3cccc(C(F)(F)F)c3)nc2[nH]1 the results were Pin1 inh 6%, PI5P4K alpha inh -84*, FEN1 inhibitor -12%, PGK inhibitor -7%, Glioma ERSR ind -5%, WRN inhibitor inconclusive and ADP-Glo counter -8%.
For NC(=O)C1CCN(c2ncc(-c3ccc4c(c3)OCCO4)s2)CC1 the results were Pin1 inh -3%.
For c1ccc(Cc2nnc3sc(-c4ccco4)nn23)cc1 the results were Pin1 inh -10%, PI5P4K alpha inh -51*, FEN1 inhibitor inconclusive, PGK inhibitor -6%, Glioma ERSR ind -7%, WRN inhibitor inconclusive and ADP-Glo counter 2%.
Screening Cc1cnc(N2CCC(C(N)=O)CC2)nc1-c1cccc(N(C)C)c1 returned Pin1 inh 2%.
Cc1oc(-c2ccccc2NC(=O)c2ccccc2)nc1CNC(=O)c1c(-c2ccccc2)noc1C was read as Glioma ERSR ind -2%.
`CCC1=Nc2cc(C(=O)O)ccc2Sc2ccccc21` gave Pin1 inh -2%, PI5P4K alpha inh -57*, FEN1 inhibitor 12%, PGK inhibitor 6%, Glioma ERSR ind 1%, WRN inhibitor 4% and ADP-Glo counter -2%.
Screening CCOc1ccc(NC(=O)CN(C)C(=O)c2cc3c(s2)CCC3)cc1OCC returned PI5P4K alpha inh -80*, PGK inhibitor -12%, Glioma ERSR ind -3%, WRN inhibitor inconclusive and ADP-Glo counter -5%.
`COc1ccc(S(=O)(=O)Nc2ccc3c(c2)CCC3)cc1` gave Pin1 inh 5%, PI5P4K alpha inh -67*, FEN1 inhibitor -12%, PGK inhibitor 9%, Glioma ERSR ind -3%, WRN inhibitor inconclusive and ADP-Glo counter -4%.
`CN(Cc1cccs1)C(=O)Cc1csc(-c2ccccc2)n1` gave Pin1 inh 17%, PI5P4K alpha inh 4, FEN1 inhibitor 11%, PGK inhibitor 6%, Glioma ERSR ind 1% and WRN inhibitor -4%.
Screening COc1ccccc1CNc1nc(NCc2ccc3occc3c2)c2sccc2n1 returned Glioma ERSR ind -4%, WRN inhibitor -8% and ADP-Glo counter 1%.
For O=C1Nc2cc(Cl)ccc2Nc2cscc21 the results were Pin1 inh 0%, FEN1 inhibitor -16%, PGK inhibitor inactive, Glioma ERSR ind -2% and ADP-Glo counter 2%.
`O=C(CCC(=O)c1cccs1)Nc1ccc(N2CCCCC2)cc1` gave Pin1 inh 3%, PI5P4K alpha inh -76*, FEN1 inhibitor 1%, PGK inhibitor 5%, Glioma ERSR ind 2%, WRN inhibitor 2%[11.6 µM] and ADP-Glo counter -2%.
Screening CO[C@@H]1[C@@H]([C@H](C)[C@@H]2O[C@@]3(CC[C@@](C)([C@H]4CC[C@@](C)([C@H]5O[C@H]([C@H]6O[C@](C)(O)[C@H](C)C[C@@H]6C)C[C@H]5O[C@H]5C[C@@H](OC)[C@H](OC)[C@@H](C)O5)O4)O3)C[C@@H](O)[C@@H]2C)O[C@@](O)(CC(=O)O)[C@H](C)[C@H]1OC returned Glioma ERSR ind -6%.
O=C1C(Cl)=C(N2CCCCC2)C(=O)C(Cl)=C1c1cnc(N2CCCCC2)s1 was read as Pin1 inh inconclusive, FEN1 inhibitor -2%, PGK inhibitor -3%, Glioma ERSR ind -6% and WRN inhibitor inconclusive.
CS(=O)(=O)N1N=C(c2ccco2)CC1c1ccco1 (stereo not given) was read as Pin1 inh 4%, PI5P4K alpha inh -64*, FEN1 inhibitor 6%, PGK inhibitor 4%, Glioma ERSR ind -1%, WRN inhibitor -21%[11.6 µM] and ADP-Glo counter 5%.
`COC(=O)c1cc2c(C)c(C)c3ccccn3c-2c1C(=O)OC` gave Pin1 inh inconclusive, PI5P4K alpha inh 5, FEN1 inhibitor 8%, PGK inhibitor inactive, Glioma ERSR ind 2% and WRN inhibitor -17%.
CC(=O)NC(c1ccc(C)cc1)c1cc([N+](=O)[O-])c2cccnc2c1O (stereo not given) was read as Pin1 inh 4%, PI5P4K alpha inh -59*, FEN1 inhibitor -16%, PGK inhibitor 3%, Glioma ERSR ind -11%, WRN inhibitor -12%[57.1 µM] and ADP-Glo counter 3%.
CCOc1ccc(Nc2nc(-c3sc(N)nc3C)cs2)cc1 was read as Pin1 inh 2%, PI5P4K alpha inh -29, FEN1 inhibitor 6%, PGK inhibitor 0%, Glioma ERSR ind 6%, WRN inhibitor 1% and ADP-Glo counter -8%.
`c1csc(-c2nn[nH]n2)c1` gave Pin1 inh 10%, PI5P4K alpha inh 3, FEN1 inhibitor 2%, PGK inhibitor -1%, Glioma ERSR ind 4% and WRN inhibitor 1%.
Screening O=C1NC(=O)C(=Cc2ccc(Cl)c(Cl)c2)S1 returned Pin1 inh -8%, PI5P4K alpha inh -26, FEN1 inhibitor 0%, PGK inhibitor 1%, Glioma ERSR ind 2% and WRN inhibitor -1%.
For CCN1CCN(C(=O)Cn2nc(-c3ccc(Cl)cc3)ccc2=O)CC1 the results were Pin1 inh -2%, PI5P4K alpha inh inconclusive, FEN1 inhibitor 17%, PGK inhibitor -8%, Glioma ERSR ind -3%, WRN inhibitor -5% and ADP-Glo counter -8%.
